ADAM17 inh: inhibitors of human ADAM17; P78536; recombinant ADAM17, EDANS/DABCYL FRET peptide cleavage; inhibition, % at 6.95 µM; hit rate 0.83% among 370,000; AID 720648;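 active means inhibition above the mean of compounds lying between control limits plus 3 SD, set per campaign, cut at about 8.5% in these data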;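 further: 0% = DMSO-only wells as the low control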
PLC-gamma1 inh: blocks human PLC-gamma1 enzyme activity. hit rate 0.84% among 370,000. purified PLC-gamma1, fluorogenic substrate, fluorescence. inhibition, % at 12.2 µM. AID 720700. P19174; in the data active means inhibition above about 9.5%
PLCb3 inh: inhibitors of human phospholipase C beta3; Q01970; Purified PLC-beta3, fluorogenic substrate, fluorescence; inhibition, % at 12.2 µM; hit rate 0.18% among 370,000; in the data active means inhibition above about 11%;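 further: 0% = median of compound wells on plate and 100% = full blocker control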
proKLK7 act: activates the human kallikrein-7 zymogen; P49862; purified proKLK7, EDANS-DABCYL substrate fluorescence; 100% is mature enzyme control, 0% vehicle; activation, % at 7 µM; hit rate 0.9% among 370,000;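 active means activation above the mean of all tested compounds plus 3 SD, computed per campaign excluding outliers beyond control limits, cut at about 13% in these data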
Target sequence (P49862 whole entry, looked up): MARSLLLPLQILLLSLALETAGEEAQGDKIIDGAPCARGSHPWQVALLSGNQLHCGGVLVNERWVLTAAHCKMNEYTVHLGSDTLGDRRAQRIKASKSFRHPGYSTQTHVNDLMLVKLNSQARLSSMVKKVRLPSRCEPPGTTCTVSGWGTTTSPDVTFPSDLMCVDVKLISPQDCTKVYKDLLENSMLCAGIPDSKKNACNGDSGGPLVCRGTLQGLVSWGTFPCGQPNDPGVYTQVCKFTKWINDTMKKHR
ADAM10 inh: inhibitors of human ADAM10. O14672. recombinant ADAM10, EDANS/DABCYL FRET peptide cleavage, 3 h. inhibition, % at 7 µM. hit rate 0.62% among 370,000;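 active means inhibition above a per-campaign cutoff equal to the mean of compounds falling between control-based bounds plus 3 SD, cut at about 20% in these data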;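 further: 0% = DMSO wells while the 100% control is not disclosed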
proKLK7 act conf: confirmation of human kallikrein-7 zymogen activators; shares compounds with proKLK7 act; purified proKLK7, EDANS-DABCYL substrate fluorescence; scaled: vehicle 0, mature enzyme 100; activation, % at 7 µM; hit rate 68% among 3,200;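 active means activation, as change over the incubation, above the mean of all tested compounds plus 3 SD, cut at about 13% in these data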
EDANS-DABCYL int: counter-screen for kallikrein-7 activators: EDANS-DABCYL optical interference; shares compounds with proKLK7 act; EDANS-DABCYL substrate fluorescence interference, no enzyme, 4 h; solvent 0%, active enzyme control 100%; activation, % at 7 µM; hit rate 80% among 3,200; AID 686952;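 active means activation above the all-compound mean plus 3 SD, ignoring values outside control-based bounds, cut at about 4.8% in these data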;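 further: value is the 4 h activation minus the activation read at time zero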
EDANS interf: optically interferes with EDANS-DABCYL fluorescence, kallikrein-7 activator counter-screen | shares compounds with proKLK7 act | EDANS-DABCYL peptide fluorescence interference, no enzyme | EC50, µM | hit rate 20% among 250;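 active means compounds that raise the fluorescence signal in this interference counterscreen, with EC50 at or below 10 µM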;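 further: intact quenched peptide substrate alone read at 355 nm excitation and 520 nm emission; signal is fluorescence gain from T0 to T4 after four hours at room temperature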
Active calls of the source: *. An excerpt weighted towards active compounds, which were near 2.9% of everything screened.

`N=c1c(C(=O)NCCN2CCOCC2)cc2c(=O)n3ccccc3nc2n1CCc1ccccc1` gave ADAM17 inh -349.0, PLC-gamma1 inh -180.8, PLCb3 inh -296.9, proKLK7 act 24.3*, ADAM10 inh inactive, proKLK7 act conf 7.6 and EDANS-DABCYL int 10.5*.
`O=S(=O)(c1ccccc1Cl)N1CCCC1c1nc(-c2ccccc2Cl)no1` (stereo not given) gave ADAM17 inh -1.6, PLC-gamma1 inh -2.5, PLCb3 inh -4.0, proKLK7 act 1.2 and ADAM10 inh -6.9.
Screening COc1ccc(CNS(=O)(=O)c2csc(C(N)=O)c2)cc1OC returned ADAM17 inh 3.2, PLC-gamma1 inh 7.2, PLCb3 inh -0.1, proKLK7 act -0.2 and ADAM10 inh -4.9.
Screening Brc1ccccc1Cn1nnc(-c2ccc(N3CCOCC3)cc2)n1 returned ADAM17 inh 1.4, PLC-gamma1 inh -1.7, PLCb3 inh -2.2, proKLK7 act 0.5 and ADAM10 inh 0.9.
Screening CC(=O)NC(CC(=O)NC1CCCCCC1)c1ccccc1 (stereo not given) returned ADAM17 inh 2.6, PLC-gamma1 inh 3.8, PLCb3 inh 6.7, proKLK7 act 0.2 and ADAM10 inh 12.7.
CN1CCN(c2ccc(-c3ccc4ccccc4n3)cc2)CC1 was read as ADAM17 inh -80.9, PLC-gamma1 inh inactive, PLCb3 inh inactive, proKLK7 act 28.3*, ADAM10 inh -246.2, proKLK7 act conf -4.3 and EDANS-DABCYL int -10.1.
Screening CC1=C(C#N)C(c2cccnc2)C2=C(CC(c3ccc(Cl)cc3)CC2=O)N1 (stereo not given) returned ADAM17 inh -496.2, PLC-gamma1 inh inactive, PLCb3 inh inactive, proKLK7 act 13.1*, ADAM10 inh inactive, proKLK7 act conf 2.2 and EDANS-DABCYL int 9.2*.
For CCN1CCSc2ccc(C(=O)NCc3cccc(F)c3)cc21 the results were ADAM17 inh -437.5, PLC-gamma1 inh inactive, PLCb3 inh inactive, proKLK7 act 15.7*, ADAM10 inh inactive, proKLK7 act conf -56.0 and EDANS-DABCYL int -36.2.
Screening COc1ccc(-c2cc3nc[nH]c(=O)c3s2)cc1 returned ADAM17 inh inactive, PLC-gamma1 inh -151.8, PLCb3 inh -199.4, proKLK7 act 41.1*, ADAM10 inh inactive, proKLK7 act conf -5.9 and EDANS-DABCYL int 15.2*.
Screening COCCNc1oc(-c2ccc(Cl)cc2)nc1C#N returned ADAM17 inh -495.9, PLC-gamma1 inh inactive, PLCb3 inh inactive, proKLK7 act 22.3*, ADAM10 inh inactive, proKLK7 act conf 12.8* and EDANS-DABCYL int 12.1*.
CCC(CC)c1nnc(NC(=O)C23CC4CC(CC(NC(C)=O)(C4)C2)C3)s1 was read as ADAM17 inh 1.3, PLC-gamma1 inh 4.3, PLCb3 inh -5.0, proKLK7 act 0.3 and ADAM10 inh -0.1.
`O=C(Nc1ccccc1C(=O)NCc1cccnc1)c1ccccc1F` gave ADAM17 inh -2.5, PLC-gamma1 inh 1.7, PLCb3 inh -4.4, proKLK7 act 0.8 and ADAM10 inh -3.0.
For O=C(Nc1ccc2nsnc2c1)NC1CCCCC1 the results were ADAM17 inh -166.1, PLC-gamma1 inh inactive, PLCb3 inh inactive, proKLK7 act 21.0*, ADAM10 inh inactive, proKLK7 act conf 27.8* and EDANS-DABCYL int 29.0*.
Screening O=C(NCc1ccccc1F)c1cccc(S(=O)(=O)NCc2ccccc2)c1 returned ADAM17 inh -3.7, PLC-gamma1 inh 2.4, PLCb3 inh -9.4, proKLK7 act 0.1 and ADAM10 inh -2.9.
For N=c1c(C(=O)NCC2CCCO2)cc2c(=O)n3ccccc3nc2n1Cc1cccnc1 (stereo not given) the results were ADAM17 inh inactive, PLC-gamma1 inh inactive, PLCb3 inh inactive, proKLK7 act 134.0*, ADAM10 inh inactive, proKLK7 act conf 34.7* and EDANS-DABCYL int 32.9*.
`CCOCCCN(C(=O)c1snc(C(N)=O)c1N)C(C(=O)NC1CCCC1)c1ccc(OC)cc1` (stereo not given) gave ADAM17 inh -41.5, PLC-gamma1 inh -48.1, PLCb3 inh -71.6, proKLK7 act 3.0 and ADAM10 inh -104.2.
COc1cccc2[nH]c3c(N4CCCC(C)C4)ncnc3c12 (stereo not given) was read as ADAM17 inh -84.9, PLC-gamma1 inh -138.9, PLCb3 inh -212.6, proKLK7 act 5.2 and ADAM10 inh -252.4.
Screening Cc1cc(C(=O)NCC(=O)OC(C)C(=O)N2CCOCC2)ccc1[N+](=O)[O-] (stereo not given) returned ADAM17 inh -2.4, PLC-gamma1 inh 1.6, PLCb3 inh -12.1, proKLK7 act 0.3 and ADAM10 inh -13.9.
For CCOc1ncccc1C(=O)OCC(=O)NCc1ccccc1 the results were ADAM17 inh -2.5, PLC-gamma1 inh 2.4, PLCb3 inh -1.3, proKLK7 act 0.3 and ADAM10 inh -6.8.
COc1cc(Cn2c3ccc(NC(=O)CCc4cccnc4)cc3c(=O)n2C)ccc1F was read as ADAM17 inh -460.2, PLC-gamma1 inh -265.3, PLCb3 inh -344.2, proKLK7 act 16.4*, ADAM10 inh inactive, proKLK7 act conf 7.2 and EDANS-DABCYL int 7.6*.
Screening COc1ccccc1NS(=O)(=O)c1ccc2oc(SCc3ccc(F)cc3)nc2c1 returned ADAM17 inh -4.1, PLC-gamma1 inh 0.8, PLCb3 inh 0.8, proKLK7 act -1.1 and ADAM10 inh -5.9.
CC1C2=C(CC(C)(C)CC2=O)NC2=C1C(=O)CC(C)(C)C2 was read as ADAM17 inh inactive, PLC-gamma1 inh inactive, PLCb3 inh inactive, proKLK7 act 19*, ADAM10 inh inactive, proKLK7 act conf 74* and EDANS-DABCYL int 73*.
Screening CCOC(=O)c1nn(-c2ccccc2)c(=O)c(C#N)c1C returned ADAM17 inh -10.2, PLC-gamma1 inh -90.2, PLCb3 inh -116.1, proKLK7 act -2.1 and ADAM10 inh -22.2.
Cc1cccn2c(=O)c3cc(C(=O)NCC4CCCO4)c(=N)n(CCN4CCOCC4)c3nc12 (stereo not given) was read as ADAM17 inh inactive, PLC-gamma1 inh inactive, PLCb3 inh inactive, proKLK7 act 14.2*, ADAM10 inh inactive, proKLK7 act conf 8.5 and EDANS-DABCYL int 9.4*.
For CS(=O)(=O)N1CCCCC1c1cc(C(=O)Nc2ccccc2Cl)no1 (stereo not given) the results were ADAM17 inh -1.4, PLC-gamma1 inh -1.3, PLCb3 inh 1.7, proKLK7 act 0.0 and ADAM10 inh -4.6.
